Data: PubChem BioAssay (NCATS)
Values joined by “and” are separate entries in the source; they are usually repeats but may differ in a detail not shown here. Equal values may be shown once. Results filed as inconclusive are left out. Active and inactive are the calls of the source. The call rests on the fitted dose curve; in most records, active means well fitted curve in the direction sought with a large enough effect; inconclusive means small, poorly fitted or top-dose-only effect, or another doubt; inactive means no such curve, though single readings can be large; an effect the other way counts as inactive or inconclusive. Non-standard residues stand in square brackets, D forms with d. Residues, ends and D or L forms follow the SMILES beside them. *: point of attachment. Nva = CCC[C@H](N)C(=O)O; Cbz = O=C(OCc1ccccc1)*

Key:
[1] = target: Cellular tumor antigen p53 (Homo sapiens) (UniProt P04637); assay: Primary qHTS for small molecule compounds that upregulate eGFP-tagged delta133p53alpha (in N-terminal) cells. (AID 2060322); conditions: NCI-H358 eGFP-delta133p53alpha fluorescence, 24 h; activation: hits give high values; further: nearly all actives have a fitted effect of over 75% in size;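 on activation: series mostly up to about 56 µM; 0% = DMSO vehicle and 100% = reference activator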
Cellular tumor antigen p53 (Homo sapiens), sequence (P04637 whole entry, looked up): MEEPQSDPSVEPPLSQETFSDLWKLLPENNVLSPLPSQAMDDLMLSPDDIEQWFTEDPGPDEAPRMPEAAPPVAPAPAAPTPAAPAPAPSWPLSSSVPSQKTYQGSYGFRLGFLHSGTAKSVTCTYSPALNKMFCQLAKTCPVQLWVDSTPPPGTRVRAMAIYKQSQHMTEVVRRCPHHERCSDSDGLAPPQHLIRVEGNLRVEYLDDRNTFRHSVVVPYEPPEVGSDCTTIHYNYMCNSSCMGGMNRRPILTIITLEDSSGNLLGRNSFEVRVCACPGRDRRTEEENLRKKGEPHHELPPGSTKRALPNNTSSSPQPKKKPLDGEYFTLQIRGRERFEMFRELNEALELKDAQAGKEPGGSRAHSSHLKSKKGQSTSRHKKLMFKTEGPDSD
How it was run: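 NCI-H358 cells pre-induced 24 h with 10 ng/ml doxycycline to express N-terminal eGFP-delta133p53alpha, then dosed 24 h at 37C without doxycycline; fixed, Hoechst-stained, GFP intensity by laser scanning cytometry, normalized to DMSO (0%) and 57.5 uM 5-azacytidine (100%).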

[2] = BET inhibitor-based combinations targeting novel dependencies in MECOM-rearranged (r) AML: SET-2 cell line (AID 2202231); conditions: SET-2 AML cells viability, CellTiter-Glo luminescence, 48 h; viability: hits give low values, concentration not given here; further: nearly all actives have a fitted effect of over 35% in size;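 on viability: plate controls were DMSO treated cells for no effect and wells without cells for full effect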
How it was run: (§1)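 500 cells/well; 11-pt dose curve; 48 h, standard incubator; CellTiter-Glo luminescence after 15 min RT; DMSO/empty-well normalization; AUC plus Z-AUC (mean-centered within each line).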

[3] = BET inhibitor-based combinations targeting novel dependencies in MECOM-rearranged (r) AML: OCI-AML3 cell line (AID 2202232); conditions: Potency: OCI-AML3 viability; further: nearly all actives have a fitted effect of over 35% in size
How it was run: as §1

[4] = BET inhibitor-based combinations targeting novel dependencies in MECOM-rearranged (r) AML: MV-4-11 cell line (AID 2202233); further: nearly all actives have a fitted effect of over 45% in size
How it was run: (§2)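 Cells were plated at 500 per well and exposed to each drug across an 11-point dose range for 48 hr at standard incubator conditions. Viability was read by CellTiter-Glo luminescence, and activity was expressed as AUC and per-cell-line Z-transformed AUC.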

[5] = BET inhibitor-based combinations targeting novel dependencies in MECOM-rearranged (r) AML: HNT-34 cell line (AID 2202234); further: nearly all actives have a fitted effect of over 35% in size
How it was run: as §2

[6] = BET inhibitor-based combinations targeting novel dependencies in MECOM-rearranged (r) AML: UCSD-AML1 cell line (AID 2202235); further: nearly all actives have a fitted effect of over 40% in size
How it was run: as §2

[7] = BET inhibitor-based combinations targeting novel dependencies in MECOM-rearranged (r) AML: AML-191 cell line (AID 2202236; further: nearly all actives have a fitted effect of over 35% in size)
How it was run: as §1

[8] = BET inhibitor-based combinations targeting novel dependencies in MECOM-rearranged (r) AML: AML-194 cell line (AID 2202237; further: nearly all actives have a fitted effect of over 40% in size)
How it was run: as §1
Potency means the concentration at half of the fitted maximal effect.

CN(CCOc1ccc(CC2SC(=O)NC2=O)cc1)c1ccccn1 (stereo not given)
inactive: activation [1] 6.69% and 5.38% | viability [2] 102% | Potency [3] | Potency [4] | Potency [5] | Potency [6] | Potency [7] | Potency [8]

COc1cccc2c1C(=O)c1c(O)c3c(c(O)c1C2=O)C[C@@](O)(C(=O)CO)C[C@@H]3O[C@H]1C[C@H](N)[C@H](OC2CCCCO2)[C@H](C)O1 (stereo not given in full)
inactive: activation [1] 3.12%
active: Potency [2] 1.32 µM and 833 nM | Potency [3] 0.186 µM | Potency [4] 18.6 nM and 74.2 nM | Potency [5] 332 nM and 235 nM | Potency [6] 209 nM and 263 nM | Potency [7] 118 nM and 372 nM | Potency [8] 332 nM and 296 nM

N[C@@H](CC(=O)N1CCn2c(nnc2C(F)(F)F)C1)Cc1cc(F)c(F)cc1F
inactive: activation [1] -12.2% | viability [2] 112% | Potency [3] | Potency [4] | Potency [5] | Potency [6] | Potency [7] | Potency [8]

CC1(C)Cc2c(sc(NC(=S)NC(=O)c3ccccc3)c2C(=O)O)CO1
inactive: activation [1] -34.5% | viability [2] 110% | Potency [3] | Potency [4] | Potency [5] | Potency [6] | Potency [7] | Potency [8]

CCC[C@@H](C=O)NC(=O)[C@H](CC(C)C)NC(=O)[C@H](CC(C)C)NC(=O)OCc1ccccc1 (Cbz-Leu-Leu-[Nva]-aldehyde)
active: Potency [1] 5.44 µM | Potency [2] 2.09 µM | Potency [3] 2.35 µM | Potency [4] 2.95 µM | Potency [5] 2.63 µM | Potency [6] 3.32 µM | Potency [7] 2.95 µM | Potency [8] 2.63 µM
